Screens: PubChem, several laboratories
Platelet DG rel: modulates dense granule release in human platelets; human platelet-rich plasma, SFLLRN dense granule ATP release, luminescence; inhibition, %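 (compounds screened at 7.5 µM in platelet-rich plasma)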; hit rate 0.22% among 300,000;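 active = mean replicate score, as percent of positive control, at or above 50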
dFosB act-1: mouse delta FosB homodimer activation; P13346; purified delta FosB, TAMRA-CDK5 oligo fluorescence polarization; percent of positive-control signal above neutral wells; activation, % at 25 µM; hit rate 0.99% among 340,000;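 active = mean activation above about 17%, with every replicate also reaching it, limit read from the data, passing the limit was not always enough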
Target sequence (P13346 whole entry, looked up): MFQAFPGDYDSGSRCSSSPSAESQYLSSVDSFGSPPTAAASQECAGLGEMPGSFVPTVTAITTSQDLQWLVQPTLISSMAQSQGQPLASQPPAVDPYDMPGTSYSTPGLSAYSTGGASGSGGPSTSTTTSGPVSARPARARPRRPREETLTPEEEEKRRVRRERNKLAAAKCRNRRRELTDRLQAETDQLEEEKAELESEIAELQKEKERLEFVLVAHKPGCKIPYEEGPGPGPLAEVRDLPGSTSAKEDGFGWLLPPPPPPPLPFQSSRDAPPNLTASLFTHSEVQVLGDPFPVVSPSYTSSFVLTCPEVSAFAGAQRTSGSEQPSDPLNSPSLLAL
HSF1 activator: increases HSF-1 driven luciferase reporter signal | NIH3T3-HGL HSF-1 luciferase reporter, MG132, 8 h; 100% = twice DMSO control signal | activation, % at 9 µM | AID 504408 | hit rate 1.7% among 300,000;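 active = mean replicate activation of at least 50% with a set share of replicates each reaching 50%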
MPTP block: blocks calcium-induced mitochondrial swelling | isolated mouse mitochondria, Ca2+ swelling absorbance, 30 min | inhibition, % at 10 µM | hit rate 1.4% among 360,000 | AID 602449;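 active = inhibition of 50% or more, scaled per plate between neutral and stimulator controls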
HSF1 inh: HSF1 inhibition | NIH3T3-HGL HSE-luciferase, MG132-induced, luminescence 8 h; active compounds read low | hit rate 0.77% among 300,000 | activity change, negative = inhibition, % at 7.5 µM (by protocol) | AID 2098;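 active = more than half of replicate wells show activity change below -50%, luminescence cut by over half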;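 note: luciferase reports HSF-1 transcriptional activity via heat shock element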
HSP90 inh: blocks HSP90-mediated luciferase refolding in reticulocyte lysate; Rabbit reticulocyte lysate, luciferase refolding luminescence, 3 h; inhibition, % at 5.6 µM; hit rate 0.91% among 290,000; AID 1789;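 active = inhibition above the screen-wide mean plus 3 SD, computed separately per campaign, cut at about 16% in these data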;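 note: inhibitors lower the luminescence because luciferase stays unfolded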
dFosB act-2: activators of mouse delta FosB homodimer DNA binding; shares compounds with dFosB act-1; purified delta FosB, TAMRA-CDK5 oligo fluorescence polarization; normalised: neutral wells 0, positive control 100; activation, % at 24.9 µM; 2,400 tested, under 10 active;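 active = highest replicate activation at or above 34% and every replicate reaching that threshold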;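 note: higher polarization means more probe DNA bound by delta FosB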
Of the large screens only hits and unclear results are named; the others gave an inactive call (follow-up assays come after a bar, where shown). The list is not random: actives were taken first. Their share in the collection is about 4.9%.

NC(=O)CN1C(=O)NC2(CCCc3ccccc32)C1=O (configuration not stated)	none
Cc1ccc(S(=O)(=O)NCCCCCCNS(=O)(=O)c2ccc(C)cc2)cc1	none (no result: Platelet DG rel, dFosB act-1, HSF1 activator, HSF1 inh, HSP90 inh)
NC(N)=NS(=O)(=O)c1ccc(NC(=S)NC(=O)/C=C/c2ccccc2)cc1	dFosB act-1 22 | dFosB act-2 inactive
O=C(/C=C/c1ccc(F)cc1)N1CC[C@@]2(O)CCCC[C@H]2C1	none
CC(=O)Nc1ccc(-c2cc(-c3ccc(NC(C)=O)cc3)nc(-c3ccc(NC(C)=O)cc3)n2)cc1	dFosB act-1 54 | dFosB act-2 inactive
Cc1c(Cl)cccc1NC(=O)CC1Sc2ccccc2NC1=O (configuration not stated)	dFosB act-1 46 | dFosB act-2 inactive
Cn1c(N)c(C(=O)CSc2nn(-c3ccc(F)cc3)c(=S)s2)c(=O)n(C)c1=O	dFosB act-1 52 (no result: Platelet DG rel, HSF1 activator, HSF1 inh, HSP90 inh) | dFosB act-2 inactive
COc1cc(-c2cc(C(=O)Nc3cccc(S(=O)(=O)N(C)C)c3)c3ccccc3n2)cc(OC)c1OC	dFosB act-1 41 | dFosB act-2 inactive
Cc1ccc(CNC(=O)CSc2nnc3c(n2)[nH]c2ccccc23)cc1	dFosB act-1 28.2 | dFosB act-2 inactive
O=C(NCCc1ccccc1)C1CCC(CNc2nc(=S)[nH]c3ccccc23)CC1 (configuration not stated)	dFosB act-1 24 | dFosB act-2 inactive
Cc1ccc(C(=O)Nc2cccc(C(F)(F)F)c2)cc1NC(=O)c1csc(-c2ccncc2)n1	none (no result: HSP90 inh)
O=[N+]([O-])c1ccccc1-c1nc(-c2ccc(Br)o2)no1	HSF1 activator inconclusive
COc1cccc(COC(=O)Cc2ccc(S(=O)(=O)N3CCOCC3)s2)c1OC	none (no result: Platelet DG rel, HSF1 activator, HSF1 inh, HSP90 inh)
CCOC(=O)c1sc2nc(C)[nH]c(=S)c2c1C	dFosB act-1 20.6 | dFosB act-2 inactive
N=C(CC1CC(=O)NC(=O)C1)C1=C(O)CCCC1=O	none
Cc1ccc(C2C(=O)N(C3CCCC3)CC(=O)N2C2CCCCC2)cc1 (configuration not stated)	none
Cc1ccc(C2c3[nH]c4ccccc4c3C[C@H]3C(=O)N(c4ccccc4C(=O)N4CCC[C@@H]4C(=O)O)C(=O)N23)cc1 (some centres not stated)	none
COC(=O)c1ccc(CSc2ccccc2NC(=S)Nc2cccc(SC)c2)o1	none (no result: Platelet DG rel, dFosB act-1, HSF1 activator, HSF1 inh, HSP90 inh)
COc1cccc(CN(C)CCCn2cnc(C(=O)Nc3ccc(C)c(C)c3)n2)c1	none (no result: Platelet DG rel, HSF1 activator, HSF1 inh, HSP90 inh)
CCN(CC)CCN(C(=O)c1ccc2c(c1)CCCC2)c1nc2c(C)cccc2s1	dFosB act-1 29 | dFosB act-2 inactive
COc1ccc(CCN2CC(C(=O)N(C)CCOc3ccccc3)CCC2=O)cc1 (configuration not stated)	none
CCOC1=C2CN(S(=O)(=O)c3ccc(C)cc3)[C@@H](c3ccc(CC)cc3)C[C@H]2[C@H]2C(=O)N(c3ccccc3)C(=O)[C@H]2C1	none (no result: Platelet DG rel, dFosB act-1, HSF1 activator, HSF1 inh, HSP90 inh)
COc1ccc(NC(=O)CN(C)S(=O)(=O)c2cnc[nH]2)cc1OC	none
COc1ccc(/C=N/NC(=O)c2[nH]c3ccc(Cl)cc3c2-c2ccccc2)c(C(=O)O)c1OC	none
COc1ccc(-c2cc(C(=O)Nc3cc(S(=O)(=O)N4CCOCC4)ccc3N3CCOCC3)c3ccccc3n2)cc1	dFosB act-1 34 | dFosB act-2 inactive
CCOc1ccc(C(=O)CC(C(=O)O)N2CCCCC2)cc1 (configuration not stated)	none (no result: Platelet DG rel, HSF1 activator, HSF1 inh, HSP90 inh)
O=C1N=C(N2CCCCC2)S/C1=C\c1ccncc1	none
Cc1cc(C)c2c(N)c(C(=O)c3ccc(Cl)c(Cl)c3)sc2n1	dFosB act-1 37 | dFosB act-2 inactive
O=C(Cn1nnc(-c2ccccc2NC(=O)c2ccccc2)n1)Nc1ccc2c(c1)OCCO2	dFosB act-1 44 | dFosB act-2 inactive
NCCNc1ccc([N+](=O)[O-])c(Sc2nc3ccccc3[nH]2)c1	dFosB act-1 25 | dFosB act-2 inactive
COc1ccc(-n2nnc3c(=O)n(CC(=O)N4CCCc5ccccc54)cnc32)cc1	dFosB act-1 35 | dFosB act-2 inactive
CCCN(C(=O)COC(=O)CC1CCCCC1)c1c(N)n(Cc2ccccc2)c(=O)[nH]c1=O	dFosB act-1 inconclusive (no result: HSP90 inh)
Cc1ccc(S(=O)(=O)N2[C@H](CC(=O)c3cccs3)OC[C@@H]2C)cc1	none (no result: Platelet DG rel, dFosB act-1, HSF1 activator, HSF1 inh, HSP90 inh)
O=c1cc(Nc2ccc3c(c2)OCCO3)[nH]c(=O)n1C1CCCCC1	none
CC(=O)Nc1cccc(-c2ccnc3c2CC(C)(C(=O)NCc2ccc(F)c(F)c2)O3)c1 (configuration not stated)	none (no result: Platelet DG rel, dFosB act-1, HSF1 activator, HSF1 inh, HSP90 inh)
CC(=O)Nc1ccc(Sc2ncccc2C(=O)Nc2ccc(OC(F)(F)F)cc2)cn1	dFosB act-1 51 | dFosB act-2 inactive
O=C1Cc2ccccc2C(=O)N1Nc1ccccc1	none (no result: Platelet DG rel, HSF1 activator, HSF1 inh, HSP90 inh)
O=C(Nc1cccc(NC(=O)c2ccco2)c1)c1ccc([N+](=O)[O-])cc1	dFosB act-1 20 | dFosB act-2 inactive
O=S(=O)(c1ccccc1)N(CC1CO1)c1cccc2ccccc12 (configuration not stated)	none
Cc1ccc(C(=O)N2CCN(S(=O)(=O)N3CCCCC3)CC2)cc1	none
O=C(Oc1cccc(-n2cnnn2)c1)c1sc2ccccc2c1Cl	dFosB act-1 143 | dFosB act-2 inactive
COc1ccc(-c2cc3c(=O)n(CC(=O)Nc4ccc(Cl)cc4)ncn3n2)cc1	dFosB act-1 31 | dFosB act-2 inactive
COc1ccc(/C=C/C(=O)Nc2ccc(-n3nncc3-c3ccc(OC)c(OC)c3)cc2)cc1OC	dFosB act-1 46 | dFosB act-2 inactive
Cc1ccc(Cn2c(=O)n(-c3ccccc3)c(=O)c3ccc(C(=O)NCc4ccco4)cc32)cc1	dFosB act-1 26.3 | dFosB act-2 inactive
Fc1ccccc1-c1nnc2ccc3ccccc3n12	none
O=C(NC1CC1)c1sc2cc(Cl)ccc2c1Cl	none (no result: HSP90 inh)
O=C1N/C(=N/N=C/c2ccco2)SC1Cc1ccccc1 (configuration not stated)	dFosB act-1 21 | dFosB act-2 inactive
O=C(COC(=O)c1ccc(Br)cc1)NCc1ccc(F)cc1	dFosB act-1 20 | dFosB act-2 inactive
CC(=O)c1cccc(NC(=O)c2cc(-c3ccc(F)cc3)on2)c1	dFosB act-1 24.8 | dFosB act-2 inactive
O=C(NC(=S)Nc1nc(-c2cccc([N+](=O)[O-])c2)cs1)c1ccccc1Cl	dFosB act-1 88 | dFosB act-2 inactive
CC(C)(C)c1ccc(S(=O)(=O)N2CC(C(=O)O)Oc3ccc(Cl)cc32)cc1 (configuration not stated)	none
Cc1cc2c(cc1C)C(c1cc(Br)ccc1F)CC(=O)N2 (configuration not stated)	dFosB act-1 22 | dFosB act-2 inactive
O=c1oc2cc(OCc3c(F)cccc3Cl)ccc2cc1-c1ccccn1	none
